# Laboratory results from the supplement of paper PMC10338343.
# ± gives the standard deviation.
# Tested on: EfPiwi piRISC loaded with L1MC piRNA (26 nt)
# Experiment: pre-steady-state target cleavage rate (min^-1); auxiliary factor: 500 nM Ephydatia muelleri Gtsf1; guide: L1MC piRNA 5'p-UAACUAAAUACUAUGCAAGCUGUAGG; MIWI and MILI are mouse PIWI proteins and EfPiwi is from a freshwater sponge; tags in brackets are library labels; higher = faster piRNA-guided slicing of the target
# In short: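 The pre-steady-state cleavage rate came from a burst-and-steady-state fit to pooled data from three Cleave-'n-Seq trials, in which uncleaved targets were sequenced and normalised to depth and to weakly complementary targets. Each reaction held 0.1 nM transcribed, DNA-blocked target RNA library and 1 nM active affinity-purified piRISC carrying one synthetic guide, with or without 500 nM GTSF1 partner protein, in HEPES–potassium acetate buffer at 33 °C for 0–8 or 0–960 min. k3 was capped at 0.0001 min^-1.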
row,Sequence,pre-steady-state target cleavage rate
1,UCCUCCUGCAGCUUGCAUAGUAUUUAGUUA,0.103 ± 0.024
2,UCCUCCUACACCUAGCAUAGUAUUUAGUUA,0.00718 ± 0.0027
3,UCCUGGAAGAGCUUGCAUAGUAUUUUGUUA,0.00497 ± 0.0026
4,UCCUGGAUCAGCUUGCAUAGUAUUUAGAAA,0.00346 ± 0.0016
5,UCCUGGUACAGCUUGCAUAGUAUUUAGUUUA,0.0765 ± 0.024
6,UCCUGGAUCAGACUUGCAUAGUAUUUAGUUA,0.0293 ± 0.009
7,UCCUGGAACUCCUUGCAUAGUAUUUAGUUA,0.0352 ± 0.009
8,UCCUGCUUCAGGUUGCAUAGUAUUUAGUUA,0.0664 ± 0.015
9,UCCUGCUACAGGCUUGCAUAGUAUUUAGUUA,0.00977 ± 0.0027
10,UCCUGGAUCAGCUUGCGUAGUAUUUAGUUA,0.0111 ± 0.0032
11,UCCUGGAACAGCUUGCAUAGUAUGUAGUUA,0.00302 ± 0.0021
12,UCCUCCAACUGCUUGCAUAGUAUUUAGUUA,0.0183 ± 0.0064
13,UCCUGGAACACGAUGCAUAGUAUUUAGUUA,0.00377 ± 0.0016
14,UCCUGGUUCAGCUUGCAUACUAUUUAGUUA,0.00751 ± 0.0031
15,UCCUGGUUCAGCAUGCAUAGUAUUUAGUUA,0.0347 ± 0.0092
16,UCCUGGAUGUCCUUGCAUAGUAUCUAGUUA,0.00775 ± 0.0043
17,UCCUGCUACAGCUUGCAUAGUAUUUUAGUUA,0.00822 ± 0.0026
18,UCCUCCUACAGCUAGCAUAGUAUUUAGUUA,0.0119 ± 0.0038
19,UCCUGCUACACGCUUGCAUAGUAUUUAGUUA,0.00609 ± 0.0019
20,UCCUGGAUCAGCUUGCAUAGUAUUUUGUUA,0.0125 ± 0.0042

row,Sequence,pre-steady-state target cleavage rate
1,UCCUGCUUCUGCUUGCAUAGUAUUUAGUUA,0.0112 ± 0.0038
2,UCCUCCUAGUCCUUGCAUAGUAUUUAGUAA,0.00549 ± 0.0034
3,UCCUGCUACAACUUGCAUAGUAUUUAGUUA,0.00776 ± 0.0029
4,UCCUGGAUGUGCUUCGCAUAGUAUUUAGUUA,0.0132 ± 0.0048
5,UCCUGGAACAGCAUGCAUAGUAUUAAGUUA,0.00499 ± 0.0017
6,UCCUGGAUGAGCUUGCAUAGUAUUUAGUUG [g2:g21:cont:t1G],0.0161 ± 0.0043
7,UCCUGGUACUGCUUGCAUUGUAUUUAGUUA,0.00516 ± 0.0027
8,UCCUCCAACAGCUUGCAAAGUAUUUAGUUA,0.0132 ± 0.0038
9,UCCUGGUACAGCUUGCCUAGUAUUUAGUUA,0.00475 ± 0.0026
10,UCCUGCUACAGCAUGCAUAGUAAUUAGUUA,0.007 ± 0.0024
11,UCCUGGAUCAGCUUGUCAUAGUAUUUAGUUA,0.0196 ± 0.0046
12,UCCUCCUACUCCUUGCAUAGUAUUUAGUUA,0.165 ± 0.046
13,UCCUGCUACAGCUUGCAUAGUAGUUAGUUA,0.00461 ± 0.0015
14,UCCUGGUACAGCUUGCAUAGUAUUUAGAUUA,0.00491 ± 0.0025
15,UCCUGGAUGUCCUUGCAUAGUACUUAGUUA,0.00586 ± 0.0027
16,UCCUGGAUGUGCGUUGCAUAGUAUUUAGUUA,0.00539 ± 0.0024
17,UCCUGGAUGAGCAUGCAAAGUAUUUAGUUA,0.00414 ± 0.0036
18,UCCUGGAUGAGCUUGCAUUGUAUUUAGUAA,0.00311 ± 0.0025
19,UCCUGCAUCAGCUUGCAUAGUAUUUAGUAA,0.00847 ± 0.0021
20,UCCUGGAAGAGCUUGCAUUGUAUUUAGUUA,0.0104 ± 0.0029
